The source of these data is paper PMC5540273 (PLoS ONE, 2017).
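Also: KINOMEscan kinase panel screen.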

The test system of one experiment is ULK2. The note with it: concentration: 1 μM, replicates: in singlicate; n = 1.
On to `CC(C)(C)OC(=O)NC1CCCN(c2cc(-c3ccc4c(N)n[nH]c4c3)nc(N)n2)C1` (stereo not shown) [GSK2286096], for which the “%Inh” value was determined as 0%.
The same measure, in the same setting: with `Fc1cccc(COc2ccc(Nc3ncnc4sc(-c5ccc[nH]5)cc34)cc2Cl)c1` [GW707818] the figure was 0%; with `COc1cc2c(Nc3cccc(NC(=O)c4ccccc4)c3)ncnc2cc1OCCCN1CCOCC1` [GSK223810], 0%.
For `O=C(c1ccc(-c2cc(-c3c[nH]nc3-c3ccccn3)ccn2)cc1)N1CCCC1` [GW792479], the “%Inh” value turned out to be 0%.
With `Cc1ccc(C)c(NC(=O)NCCNc2ccnc(Nc3ccc(F)cc3)n2)c1` [GSK1379878], the “%Inh” value was found to be 0%.
As to `CC(=O)Nc1n[nH]c2ncc(-c3ccccc3)cc12` [SB-548492], the “%Inh” value stood at 35%.
Consider `Cl.Cn1ccc(-c2cccc(Nc3ccnc4cc(-c5nccs5)ccc34)c2)n1` [GW525701], for which the “%Inh” value is 0%.
Take `O=C(CCO)NCCn1ccc2ncnc(Nc3ccc(Oc4cccc(C(F)(F)F)c4)c(Cl)c3)c21`: the “%Inh” value was 0%.
`O=C(Nc1n[nH]c2nc(-c3ccco3)c(Br)cc12)c1ccc(CN2CCCC2)cc1.O=C(O)[C@H](O)[C@@H](O)C(=O)O` [SB-742352]: the “%Inh” value was determined as 0%.
Regarding `Oc1ccc2ncnc(Nc3ccc(OCc4ccccc4)cc3)c2c1` [GI262866], the “%Inh” value is recorded as 0%.
Consider `NC(=O)c1sc(-n2cnc3ccccc32)cc1OCc1ccccc1F` [GSK1024306], for which the “%Inh” value turned out to be 0%.
Turning to `Fc1cccc(COc2ccc(Nc3ncnc4nn5ccccc5c34)cc2Cl)c1` [GW689066], the “%Inh” value was 0%.
As for `O=c1cc(N2CCOCC2)nc2n(Cc3cccc(Cl)c3)ccn12` [GSK2296823], the “%Inh” value is recorded as 0%.
On the same count and under the same terms, as for `O=C(Nc1ccccc1)Nc1ccc(Oc2ccc3nccn3n2)cc1`, the figure is 0%; as for `Fc1cccc(COc2ccc(Nc3ncnc4cc[nH]c34)cc2Cl)c1`, 14%.
In the case of `C[C@@H]1CCN(C(=O)CO)C[C@@H]1N(C)c1ncnc2[nH]ccc12`, the “%Inh” value is given as 0%.
As to `FC(F)(F)c1ccc(-c2nn3ncccc3c2-c2ccnc(Nc3cccc(C(F)(F)F)c3)n2)cc1` [GW828205], the “%Inh” value came to 0%.
For the compound `CSc1nn2c(=O)cc(N3CCOCC3)nc2n1Cc1cccc(Cl)c1Cl` [GSK2347225], the “%Inh” value is on record as 0%.
Take `Cl.c1ccc(Cn2ccc3cc(Nc4ncnc5ccccc45)ccc32)cc1` [GW275568]: the “%Inh” value is reported as 0%.
On to `CCCc1ccc(S(=O)(=O)NC2CCN(c3ccnc(Nc4ccc(OC)cc4)n3)C2)cc1` (stereo not shown) [GSK1379737], for which the “%Inh” value was found to be 0%.
Take `CCn1c(-c2ccncc2)nc2cnccc21` [SB-735216]: the “%Inh” value is given as 8%.
For the compound `Nc1nc(-c2ccc3c(N)n[nH]c3c2)cc(N2CCCCC2)n1` [GSK2228768], the “%Inh” value came to 0%.
For `COC(=O)c1cccc(NC(=O)NCCNc2ccnc(Nc3ccc(F)cc3)n2)c1` [GSK1379883], the “%Inh” value is 0%.
Consider `CC(C)(C)c1ccc(-n2cnc3c(N)ncnc32)cc1` [SKF-97263], for which the “%Inh” value is recorded as 4%.
With `Cc1cc(N2CCC(NS(=O)(=O)c3ccc(F)cc3)CC2)nc(Nc2cccc(C#N)c2)n1.O=C(O)C(F)(F)F` [GSK1653537], the “%Inh” value was 0%.
As to `CCC(CC)(CC)n1cnc2c(N)ncnc21` [SKF-97620], the “%Inh” value is reported as 2%.
Turning to `OCCOCCn1ccc2ncnc(Nc3ccc(Oc4cccc(Cl)c4)c(Cl)c3)c21`, the “%Inh” value came to 0%.
Still for that read-out and setting: as for `COc1ccc(Nc2nccc(N3CCC(NC(=O)c4cccc(NC(C)=O)c4)C3)n2)cc1` (stereo not shown) [GSK1379732], the figure is 0%; as for `Cc1ccc(O)cc1Nc1cc(C(F)(F)F)nc2ccc(-c3ccncc3)cc12` [GW630823], 0%.
Turning to `Cn1ccc2ncnc(Nc3ccc(Oc4cccc(Cl)c4)c(Cl)c3)c21`, the “%Inh” value turned out to be 31%.
Take `Clc1cc(Nc2ncnc3cc[nH]c23)ccc1OCc1ccccn1`: the “%Inh” value is listed as 14%.
On to `O=C(NCCCN1CCCC1=O)c1cnc(NCc2cc(Cl)ccc2Cl)nc1NC1CCNCC1`, for which the “%Inh” value was determined as 0%.
As to `COc1ccc(Nc2nccc(N3CCC(NC(=O)Nc4ccc5c(c4)OCO5)C3)n2)cc1` (stereo not shown) [GSK1379745], the “%Inh” value stood at 0%.
Turning to `Fc1ccc(Nc2nccc(-c3c(-c4ccc(Cl)cc4)nn4ncccc34)n2)cc1F` [GW829058], the “%Inh” value was 100%.
In the case of `C[C@H]1CC[C@@H](C(=O)Nc2ccccc2)CN1c1cc(-c2ccc3c(N)n[nH]c3c2)nc(N)n1` [GSK2283293], the “%Inh” value was determined as 0%.

Another experiment has as its system ULK3. The note with it: concentration: 1 μM, replicates: in singlicate; n = 1.
Regarding `CC(C)(C)OC(=O)NC1CCCN(c2cc(-c3ccc4c(N)n[nH]c4c3)nc(N)n2)C1` (stereo not shown) [GSK2286096], the “%Inh” value is 0%.
Turning to `Fc1cccc(COc2ccc(Nc3ncnc4sc(-c5ccc[nH]5)cc34)cc2Cl)c1` [GW707818], the “%Inh” value is 1%.
Same read-out and setting: with `COc1cc2c(Nc3cccc(NC(=O)c4ccccc4)c3)ncnc2cc1OCCCN1CCOCC1` [GSK223810] the figure was 24%; with `O=C(c1ccc(-c2cc(-c3c[nH]nc3-c3ccccn3)ccn2)cc1)N1CCCC1` [GW792479], 0%.
With `Cc1ccc(C)c(NC(=O)NCCNc2ccnc(Nc3ccc(F)cc3)n2)c1` [GSK1379878], the “%Inh” value is 0%.
For the compound `CC(=O)Nc1n[nH]c2ncc(-c3ccccc3)cc12` [SB-548492], the “%Inh” value is 30%.
As for `Cl.Cn1ccc(-c2cccc(Nc3ccnc4cc(-c5nccs5)ccc34)c2)n1` [GW525701], the “%Inh” value was 0%.
On the same count and under the same terms, as for `O=C(CCO)NCCn1ccc2ncnc(Nc3ccc(Oc4cccc(C(F)(F)F)c4)c(Cl)c3)c21`, the figure is 0%; as for `O=C(Nc1n[nH]c2nc(-c3ccco3)c(Br)cc12)c1ccc(CN2CCCC2)cc1.O=C(O)[C@H](O)[C@@H](O)C(=O)O` [SB-742352], 27%.
On the same count and under the same terms, as for `Oc1ccc2ncnc(Nc3ccc(OCc4ccccc4)cc3)c2c1` [GI262866], the figure is 4%; as for `NC(=O)c1sc(-n2cnc3ccccc32)cc1OCc1ccccc1F` [GSK1024306], 9%; as for `Fc1cccc(COc2ccc(Nc3ncnc4nn5ccccc5c34)cc2Cl)c1` [GW689066], 2%.
For `O=c1cc(N2CCOCC2)nc2n(Cc3cccc(Cl)c3)ccn12` [GSK2296823], the “%Inh” value turned out to be 11%.
Take `O=C(Nc1ccccc1)Nc1ccc(Oc2ccc3nccn3n2)cc1`: the “%Inh” value is listed as 2%.
`Fc1cccc(COc2ccc(Nc3ncnc4cc[nH]c34)cc2Cl)c1`: the “%Inh” value is given as 34%.
For the compound `C[C@@H]1CCN(C(=O)CO)C[C@@H]1N(C)c1ncnc2[nH]ccc12`, the “%Inh” value turned out to be 12%.
The same measure, in the same setting: as for `FC(F)(F)c1ccc(-c2nn3ncccc3c2-c2ccnc(Nc3cccc(C(F)(F)F)c3)n2)cc1` [GW828205], the figure is 0%.
On the same count and under the same terms, with `CSc1nn2c(=O)cc(N3CCOCC3)nc2n1Cc1cccc(Cl)c1Cl` [GSK2347225] the figure was 0%.
For the compound `Cl.c1ccc(Cn2ccc3cc(Nc4ncnc5ccccc45)ccc32)cc1` [GW275568], the “%Inh” value is listed as 9%.
Take `CCCc1ccc(S(=O)(=O)NC2CCN(c3ccnc(Nc4ccc(OC)cc4)n3)C2)cc1` (stereo not shown) [GSK1379737]: the “%Inh” value is reported as 7%.
As to `CCn1c(-c2ccncc2)nc2cnccc21` [SB-735216], the “%Inh” value worked out at 25%.
In the case of `Nc1nc(-c2ccc3c(N)n[nH]c3c2)cc(N2CCCCC2)n1` [GSK2228768], the “%Inh” value is 0%.
Regarding `COC(=O)c1cccc(NC(=O)NCCNc2ccnc(Nc3ccc(F)cc3)n2)c1` [GSK1379883], the “%Inh” value worked out at 23%.
Same read-out and setting: as for `CC(C)(C)c1ccc(-n2cnc3c(N)ncnc32)cc1` [SKF-97263], the figure is 17%; as for `Cc1cc(N2CCC(NS(=O)(=O)c3ccc(F)cc3)CC2)nc(Nc2cccc(C#N)c2)n1.O=C(O)C(F)(F)F` [GSK1653537], 4%; as for `CCC(CC)(CC)n1cnc2c(N)ncnc21` [SKF-97620], 42%.
As to `OCCOCCn1ccc2ncnc(Nc3ccc(Oc4cccc(Cl)c4)c(Cl)c3)c21`, the “%Inh” value came out at 0%.
For `COc1ccc(Nc2nccc(N3CCC(NC(=O)c4cccc(NC(C)=O)c4)C3)n2)cc1` (stereo not shown) [GSK1379732], the “%Inh” value came out at 11%.
As to `Cc1ccc(O)cc1Nc1cc(C(F)(F)F)nc2ccc(-c3ccncc3)cc12` [GW630823], the “%Inh” value amounted to 0%.
As to `Cn1ccc2ncnc(Nc3ccc(Oc4cccc(Cl)c4)c(Cl)c3)c21`, the “%Inh” value is reported as 38%.
For `Clc1cc(Nc2ncnc3cc[nH]c23)ccc1OCc1ccccn1`, the “%Inh” value was 21%.
On to `O=C(NCCCN1CCCC1=O)c1cnc(NCc2cc(Cl)ccc2Cl)nc1NC1CCNCC1`, for which the “%Inh” value was found to be 0%.
Still for that read-out and setting: with `COc1ccc(Nc2nccc(N3CCC(NC(=O)Nc4ccc5c(c4)OCO5)C3)n2)cc1` (stereo not shown) [GSK1379745] the figure was 15%.
`Fc1ccc(Nc2nccc(-c3c(-c4ccc(Cl)cc4)nn4ncccc34)n2)cc1F` [GW829058]: the “%Inh” value worked out at 33%.
As for `C[C@H]1CC[C@@H](C(=O)Nc2ccccc2)CN1c1cc(-c2ccc3c(N)n[nH]c3c2)nc(N)n1` [GSK2283293], the “%Inh” value is 7%.
